Screening data as filed in PubChem BioAssay.
Rows were chosen to be rich in hits. Some 4% of all compounds tested hit in one or more screens of this group.
Peg3 prom inh: Peg3 promoter activity inhibition. HeLa PEG-Prom luciferase reporter, luminescence, overnight. inhibition, % at 20 µM. 1.7% of 360,000 active. AID 588405;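 active = inhibition of at least 50% at 20 µM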
HIF-2a inh: blocks HIF-2a reporter activity. 0.72% of 360,000 active. AID 624352. 786-0 RCC cells HIF-2a reporter, luciferase luminescence, overnight. inhibition, % at 18.8 µM;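 active = inhibition of the luminescence signal of 40% or more relative to plate controls, in a single-dose primary screen at 18.75 µM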
TROY NFkB inh: blocks TROY-dependent signaling in reporter cells; Q293 LMP1-TROYcd NF-kB luciferase reporter, 4 h; inhibition, % at 10 µM; 0.98% of 360,000 active; AID 1347056;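 active = compounds whose plate-normalised and pattern-corrected inhibition of the luciferase reporter signal at the single screening dose is 50% or more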
TWEAK Fn14 block: TWEAK-Fn14 signaling inhibition. TWEAK-stimulated Fn14 reporter cells, luciferase luminescence, 8 h. inhibition, % at 10 µM. 2% of 360,000 active; in the data active = inhibition above about 50%
KKLEB cytotox: reduces viability of KKLEB cystic fibrosis airway cells | KKLEB CF airway cells viability, ATPlite luminescence, overnight; active compounds read low; cells stimulated with P. aeruginosa culture filtrate | activity change (cytotoxicity), % at 5 µM | 0.36% of 360,000 active;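 active = corrected activity change at or below -50% at 5 µM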
CF NFkB inh: cystic fibrosis NF-kB activation inhibition; KKLEB NF-kB-GFP reporter, PAF-induced, GFP fluorescence overnight; inhibition, % at 5 µM; 0.86% of 360,000 active; AID 588850;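 active = at least 50% inhibition at 5 µM, scaled per plate between neutral and stimulator controls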;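 note: PAF is a Pseudomonas aeruginosa culture filtrate used as stimulus; plate controls were PAF-stimulated DMSO wells for no effect and unstimulated DMSO wells for full effect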
Numbers without * were called inactive.

For Cn1cc(/C=C/C(=O)c2ccccc2)c2ccccc21 the results were Peg3 prom inh -112, HIF-2a inh -109, TROY NFkB inh 21, TWEAK Fn14 block 71*, KKLEB cytotox -22 and CF NFkB inh -11.
Screening O=C1/C(=C/c2cccnc2)SC(=S)N1N1CCOCC1 returned Peg3 prom inh -4, HIF-2a inh 8, TROY NFkB inh -11, TWEAK Fn14 block 2, KKLEB cytotox 9 and CF NFkB inh -6.
Cc1cccc(NC(c2ccc(C)s2)c2ccc3ccc(C)nc3c2O)n1 (configuration not stated) was read as Peg3 prom inh 45, HIF-2a inh 66*, TROY NFkB inh -7, TWEAK Fn14 block 41, KKLEB cytotox -23 and CF NFkB inh 41.
COc1cccc(C(=O)NCCS(=O)(=O)NCCc2ccccc2)c1 was read as Peg3 prom inh -138, HIF-2a inh -127, TROY NFkB inh -36, TWEAK Fn14 block -12, KKLEB cytotox 0 and CF NFkB inh -4.
For C=CCNc1ncnc2c1cnn2-c1ccc(Cl)cc1 the results were Peg3 prom inh -244, HIF-2a inh -223, TROY NFkB inh -8, TWEAK Fn14 block 25, KKLEB cytotox -10 and CF NFkB inh -38.
`Cc1ccc(C(=O)CSc2nnc3c4ccccc4nc(Cc4ccccc4)n23)cc1` gave Peg3 prom inh 4, HIF-2a inh 11, TROY NFkB inh 65*, TWEAK Fn14 block 26, KKLEB cytotox -2 and CF NFkB inh 8.
COn1c2c(c3c4no[n+]([O-])c4ccc31)CCCC2 was read as Peg3 prom inh 4, HIF-2a inh 11, TROY NFkB inh -18, TWEAK Fn14 block 13, KKLEB cytotox -2 and CF NFkB inh 9.
Screening CCCOc1ccc(-c2cc3onc(-c4ccccc4)c3c(=O)n2C)cc1 returned Peg3 prom inh -97, HIF-2a inh -98, TROY NFkB inh 81*, TWEAK Fn14 block 89*, KKLEB cytotox -41 and CF NFkB inh -4.
`Cc1nn2c(N3CCOCC3)cc(C(C)(C)C)nc2c1-c1ccccc1` gave Peg3 prom inh 5, HIF-2a inh 13, TROY NFkB inh -7, TWEAK Fn14 block -2, KKLEB cytotox 8 and CF NFkB inh 0.
`CCOC(=O)c1cccc(NC(=O)C2CCCO2)c1` (configuration not stated) gave Peg3 prom inh 7, HIF-2a inh -6, TROY NFkB inh -11, TWEAK Fn14 block -11, KKLEB cytotox -5 and CF NFkB inh 2.
Cc1ccc(-c2nnc(NCc3nc4ccccc4[nH]3)c3ccccc23)cc1S(=O)(=O)N(C)C was read as Peg3 prom inh 16, HIF-2a inh 8, TROY NFkB inh 52*, TWEAK Fn14 block 55*, KKLEB cytotox -24 and CF NFkB inh 4.
O=C(CSc1ncnc2scc(-c3ccccc3)c12)Nc1ccc(C(=O)O)cc1 was read as Peg3 prom inh 9, HIF-2a inh 0, TROY NFkB inh 11, TWEAK Fn14 block -60, KKLEB cytotox -12 and CF NFkB inh 19.
`Clc1ccc(-n2cnc3c(Cl)ncnc32)cc1Cl` gave Peg3 prom inh 74*, HIF-2a inh 0, TROY NFkB inh 17, TWEAK Fn14 block 9, KKLEB cytotox -8 and CF NFkB inh -3.
Screening Cc1sc2nc(SCC(=O)Nc3c(C)n(C)n(-c4ccccc4)c3=O)n(C)c(=O)c2c1C returned Peg3 prom inh 16, HIF-2a inh 17, TROY NFkB inh 7, TWEAK Fn14 block 58*, KKLEB cytotox 2 and CF NFkB inh -3.
COC(=O)c1cccc(NS(C)(=O)=O)c1C was read as Peg3 prom inh 4, HIF-2a inh 6, TROY NFkB inh -16, TWEAK Fn14 block 0, KKLEB cytotox 4 and CF NFkB inh -2.
For O=C(CN1CC(=O)Oc2ccccc21)OCC(=O)c1ccccc1 the results were Peg3 prom inh 59*, HIF-2a inh 18, TROY NFkB inh -29, TWEAK Fn14 block -2, KKLEB cytotox -59* and CF NFkB inh 50*.
COc1cc(C(CCN2CCCCC2)c2c(OC)cc(OC)c3c(-c4ccccc4)cc(=O)oc23)cc(OC)c1OC (configuration not stated) was read as Peg3 prom inh 78*, HIF-2a inh 7, TROY NFkB inh 0, TWEAK Fn14 block -23, KKLEB cytotox -3 and CF NFkB inh 16.
For COc1ccc(/C=N/NC(=S)Nc2cccc(C(=O)O)c2)cc1OC the results were Peg3 prom inh 12, HIF-2a inh 12, TROY NFkB inh 19, TWEAK Fn14 block 76*, KKLEB cytotox 5 and CF NFkB inh -11.
Screening CC1CCN(S(=O)(=O)c2ccc(NC(=O)Cn3nnc(-c4ccccc4)n3)cc2)CC1 returned Peg3 prom inh 26, HIF-2a inh 18, TROY NFkB inh -18, TWEAK Fn14 block 20, KKLEB cytotox -15 and CF NFkB inh -18.
`CCN(CC)c1ccc(-c2nn3c(-c4ccccc4OC)nnc3s2)cc1` gave Peg3 prom inh 22, HIF-2a inh 27, TROY NFkB inh 20, TWEAK Fn14 block -77, KKLEB cytotox -48 and CF NFkB inh 53*.
Screening Oc1ccc(N2CCN(C(c3ccncc3)c3nnnn3C3CCCC3)CC2)cc1 (configuration not stated) returned Peg3 prom inh 8, HIF-2a inh 7, TROY NFkB inh 5, TWEAK Fn14 block -8, KKLEB cytotox 3 and CF NFkB inh 13.
For Cc1ccc(NC(=O)c2cccc(S(=O)(=O)N(C)c3ccccc3)c2)cc1S(=O)(=O)N1CCOCC1 the results were Peg3 prom inh 29, HIF-2a inh 18, TROY NFkB inh 20, TWEAK Fn14 block 54*, KKLEB cytotox -5 and CF NFkB inh 13.
Cc1ccc(S(=O)(=O)N2CCN(Cc3nc4sc5c(c4c(=O)[nH]3)CCCC5)CC2)cc1 was read as Peg3 prom inh 15, HIF-2a inh 25, TROY NFkB inh 29, TWEAK Fn14 block 26, KKLEB cytotox 4 and CF NFkB inh 0.
For Cc1sc2ncnc(N3CCC(C(=O)N(C)CC(=O)Nc4ccccc4Br)CC3)c2c1C the results were Peg3 prom inh 44, HIF-2a inh 24, TROY NFkB inh 30, TWEAK Fn14 block 51*, KKLEB cytotox -11 and CF NFkB inh 32.
For O=C(CCc1c[nH]c2ccccc12)N1CCN(S(=O)(=O)c2ccc([N+](=O)[O-])cc2)CC1 the results were Peg3 prom inh 13, HIF-2a inh -8, TROY NFkB inh -2, TWEAK Fn14 block -3, KKLEB cytotox -2 and CF NFkB inh -4.
CCCCn1nnc(NC(=O)c2ccc(-c3ccccc3[N+](=O)[O-])o2)n1 was read as Peg3 prom inh -85, HIF-2a inh -151, TROY NFkB inh -3, TWEAK Fn14 block -2, KKLEB cytotox -10 and CF NFkB inh 4.
`COc1ccc(OCc2cccc(C(=O)Nc3ccc(CN4CCCCC4)cc3)c2)cc1` gave Peg3 prom inh -162, HIF-2a inh -35, TROY NFkB inh -99, TWEAK Fn14 block -39, KKLEB cytotox -20 and CF NFkB inh 17.
